Results on eight molecules are retold here after PubChem BioAssay (NCATS).

Test [1] in a line: AP1 Signaling Pathway (AID 357; active = well fitted curve in either direction with a large enough effect, not every such curve was filed as active;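 also: ME-180 reporter cells stimulated with EGF at its EC50 level; % is scaled to controls: 0 for no effect and ±100 for the full control effect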). The note with it: ME-180 AP-1-bla reporter, EGF-induced, beta-lactamase ratio, 5 h; at 7.69 µM (top of the series) unless noted. The method in brief:
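Titration-series screen for positive or negative modulators of EC50 EGF-induced signaling in ME-180 cells carrying an AP-1-driven beta-lactamase reporter. After 5 hours at 37 degrees Celsius, CCF4 460nm/530nm emission ratio gave %Activity; AC50 values derived.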

Test [2] addresses Glucocorticoid receptor (Homo sapiens) (UniProt P04150). In words: GR-GFP Redistribution (AID 450;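 active = compounds whose dose series gives a full or clear partial fitted curve of increased nuclear translocation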; also: potency is read from the fitted curve at half-maximal effect). The conditions noted are these: U2OS GR-GFP nuclear translocation, laser cytometry, 2 h.
Test [3] shares this target. Briefly: GR-EFC Redistribution (AID 451; calls by dose curve; also: potency is read from the fitted curve at half-maximal effect). The note with it: CHO-K1 GR-EFC translocation, beta-gal luminescence, 2 h. In outline:
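CHO-K1 cells expressing nuclear EA and GR-ED fragments of b-gal; compounds titrated up to 46 uM final, 2 h at 37 C. GR nuclear translocation read as complemented b-gal luminescence after 1 h RT detection.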

In test [4] the target is 3',5'-cyclic-AMP phosphodiesterase 4B (Homo sapiens) (UniProt Q07343). In words: qHTS Assay for Inhibitors of PDE-IV (AID 607; active = well fitted activation curve with a large enough effect in the main read-out, with a control signal flat, not every such curve was filed as active; also: % of control where 0% means no effect). In outline: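 Live HEK293 cells with a modified cyclic nucleotide-gated (CNG) channel report intracellular cAMP via membrane-potential dye fluorescence (ex 535/em 590 nm). Endogenous PDE-IV was targeted. Compounds were tested at up to 22.9 uM final; RO 20-1724 100 uM served as control.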
(Quantitative high-throughput screening tests each substance at several concentrations.)

Test [5] in a line: qHTS Assay for Lipid Storage Modulators (AID 1519; calls by dose curve; also: potency is read from the fitted curve at half-maximal effect). The conditions noted are these: Drosophila S3 cells, BODIPY lipid droplet/cell ratio, laser cytometry, cells loaded with oleic acid. The method in brief:
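Cells seeded at 5,000 per well were treated with compounds over a concentration series and loaded with oleic acid (400 uM, as added). Lipid droplet fluorescence (488 nm excitation, 500-530 nm channel) was read by laser-scanning cytometry and normalized to 20 uM Triacsin C.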

Test [6] addresses Lysosomal acid glucosylceramidase (Homo sapiens) (UniProt P04062). In words: Glucocerebrosidase-p2 (AID 348; in the data active = potency below about 10 µM; also: potency is read from the fitted curve at half-maximal effect). The conditions noted are these: purified GBA, blue fluorogenic substrate, 40 min. In outline: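 Normal human glucocerebrosidase (0.2 nM) with blue fluorogenic substrate (80 uM final) in citrate/phosphate pH 5.9 with 10mM sodium taurocholate, 0.01% tween-20; 40 min RT, NaOH/glycine stop; fluorescence Ex 365/Em 440; AC50 from a titration from 0.6 nM upwards.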

In test [7] the target is Cytochrome P450 1A2 (Homo sapiens) (UniProt P05177). In words: p450-cyp1a2 (AID 410; calls by dose curve; also: potency is read from the fitted curve at half-maximal effect). The method in brief:
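Read-out is luminescence from luciferin produced by CYP1A2 demethylation of Luciferin-ME (100uM, at Km). Detection reagent stopped the 60 min NADPH-dependent reaction; signals were normalized to 57 uM furafylline.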

Test [8] is described as follows: NFAT Signaling Pathway (AID 444; active = well fitted curve in either direction with a large enough effect, not every such curve was filed as active;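 also: carbachol stimulus at about its EC50 of 1 µM final; % is scaled to controls: 0 for no effect and ±100 for the full control effect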). The note with it: Jurkat NFAT-bla M1, carbachol, beta-lactamase ratio, 5 h; at 7.69 µM (top of the series) unless noted. In outline:
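Jurkat cells with NFAT-driven β-lactamase reporter and co-expressed M1 receptor, stimulated with carbachol (final 1 uM, ~EC50), compound titration, 5 h at 37 °C. CCF4 loaded 1 h at RT; 460/530 nm ratio gave %activity and AC50.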

A short description of test [9]: Stat Signaling Pathway (AID 446; active = well fitted curve in either direction with a large enough effect, not every such curve was filed as active;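 also: ME-180 cervical cancer cells given 40 pM IL-6 alongside compound; SIE-controlled beta-lactamase reporter measured as 460/530 nm FRET emission ratio; % is scaled to controls: 0 for no effect and ±100 for the full control effect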). The note with it: ME-180 (cervical carcinoma) SIE beta-lactamase reporter, IL-6 stimulated, 5 h; at 7.69 µM (top of the series) unless noted. The method in brief:
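Overnight-plated ME-180 cells bearing a STAT Inducible Element beta-lactamase reporter; 5 h co-exposure to compound and 40 pM IL-6; values normalized to 300 pM IL-6 and 125 nM JAK inhibitor controls.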

The target of test [10] is Mitogen-activated protein kinase 10 (Mus musculus) (UniProt Q61831). In words: JNK3 AlphaScreen Assay (AID 530; active = well fitted curve in either direction with a large enough effect, not every such curve was filed as active;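 also: kinase came from lysate of stimulated human HepG2 cells; signal reports phosphorylation of biotinylated GST-cJun 1-79 at Ser73 with 10 µM ATP; % is scaled to controls: 0 for no effect and ±100 for the full control effect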). The method in brief:
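HepG2 lysate (IL-1b/TNFa pre-activated) + biotin-GST-cJun 1-79 + anti-pSer73 cJun; cpd titration, 15 min RT; ATP 10 uM start; Tris pH 7.6, MgCl2, DTT, vanadate; beads in EDTA buffer; AlphaScreen.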

Test [11] addresses Cytochrome P450 3A4 (Homo sapiens) (UniProt P08684). In words: qHTS Assay for Activators of Cytochrome P450 3A4 (AID 885). Also: nearly all actives have a fitted effect of over 65% in size. In outline:
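Using 20nM recombinant human CYP3A4 in potassium phosphate (200mM), substrate Luciferin-PPXE at 25uM, luminescent luciferin detection followed a 60-min RT NADPH reaction; data scaled to 57 uM ketoconazole.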

The target in test [12] is Ubiquitin carboxyl-terminal hydrolase 1 (Homo sapiens) (UniProt O94782). In words: Inhibitors of USP1/UAF1: Pilot qHTS (AID 504865).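 Also: rhodamine fluorescence freed from ubiquitin-rhodamine substrate followed over time; top concentration of the series differs between compounds; % is scaled to controls: 0 for no effect and ±100 for the full control effect; nearly all actives have a fitted effect of over 35% in size.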 In outline: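 USP1/UAF1 complex at 1 nM preincubated 15 min at room temperature with compound, then Ub-Rho substrate added at 150 nM final. Fluorescence (480/540 nm) read kinetically in 50 mM HEPES pH 7.8, 0.5 mM EDTA, 1 mM TCEP, 0.1 mg/ml BSA, 0.01% Tween-20.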

For test [13], the target named is Cytochrome P450 3A4 (Homo sapiens) (UniProt P08684). In words: qHTS Assay for Inhibitors and Substrates of Cytochrome P450 3A4 (AID 884). Also: potency is read from the fitted curve at half-maximal effect; nearly all actives have a fitted effect of over 50% in size. In outline:
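Luminescent readout of luciferin produced by CYP3A4 (20 nM) dealkylation of Luciferin-PPXE, 25 uM (its KM). NADPH-driven reaction ran 60 min at RT after 10 min compound preincubation; data scaled to 57 uM ketoconazole as 100% inhibition.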

Test [14] is described as follows: Confirmation and Secondary Assay for Modulators of Hemoglobin Beta Chain Splicing at IVS2 654 locus (AID 910).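 Also: HeLa cells stably carrying EGFP split by mutant beta-globin IVS2-654 intron; % of control where 0% means no effect.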 The method in brief:
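HeLa cells stably expressing EGFP interrupted by β-globin IVS2-654 intron, seeded overnight in Opti-MEM/2% FCS, then treated 2 days at 37 °C. Restored splicing read as total peak GFP intensity per well by laser scanning cytometry (488 nm excitation, 500–520 nm emission); 500 nM antisense PNA as control.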

A short description of test [15]: Confirmation and Secondary Assay for Modulators of Hemoglobin Beta Chain Splicing at IVS2 705 locus (AID 930).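 Also: HeLa cells stably expressing the EGFP-705 splicing reporter; GFP fluorescence per well restored by corrected splicing of the IVS2-705 intron in EGFP; % of control where 0% means no effect.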 The method in brief:
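Stable HeLa line with EGFP disrupted by mutant beta-globin intron 2 (705). Overnight attachment, then 2 days of compound at 37C, 5% CO2. Signal: peak GFP intensity summed over objects 5-250 µm.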

Test [16] has as its target Rap guanine nucleotide exchange factor 3 (Homo sapiens) (UniProt O95398). In words: Confirmatory qHTS for agonist of cAMP-regulated guanine nucleotide exchange factor 3 (EPAC1) (AID 1645881).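 Also: EPAC1 catalysed release of BODIPY-GDP from Rap1B seen as fluorescence loss; nearly all actives have a fitted effect of over 75% in size.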
For test [17], the target named is Rap guanine nucleotide exchange factor 4 (Homo sapiens) (UniProt Q8WZA2). In words: Confirmatory qHTS for agonist of cAMP-regulated guanine nucleotide exchange factor 4 (EPAC2) (AID 1645884).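 Also: nucleotide exchange releases bodipy-GDP from Rap1 and this lowers its fluorescence; % is scaled to controls: 0 for no effect and ±100 for the full control effect; nearly all actives have a fitted effect of over 65% in size.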
The target is the same in test [18]. In words: Confirmatory qHTS for antagonist of cAMP-regulated guanine nucleotide exchange factor 4 (EPAC2) (AID 1645885). Also: potency is read from the fitted curve at half-maximal effect; nearly all actives have a fitted effect of over 25% in size.
[19] abbreviates: measured here: cell count channel max response.
Setting [20] is: measured here: lipid channel max response.

Results filed as inconclusive are left out. Calls of active or inactive are those of the source. Unless noted, calls follow the shape of the dose curve; as a rule, active = well fitted curve in the direction sought with a large enough effect; inconclusive = small, poorly fitted or top-dose-only effect, or another doubt; inactive = no such curve, though single readings can be large; an effect the other way counts as inactive or inconclusive.

Sequence of Rap guanine nucleotide exchange factor 3 (Homo sapiens) (O95398 whole entry, looked up): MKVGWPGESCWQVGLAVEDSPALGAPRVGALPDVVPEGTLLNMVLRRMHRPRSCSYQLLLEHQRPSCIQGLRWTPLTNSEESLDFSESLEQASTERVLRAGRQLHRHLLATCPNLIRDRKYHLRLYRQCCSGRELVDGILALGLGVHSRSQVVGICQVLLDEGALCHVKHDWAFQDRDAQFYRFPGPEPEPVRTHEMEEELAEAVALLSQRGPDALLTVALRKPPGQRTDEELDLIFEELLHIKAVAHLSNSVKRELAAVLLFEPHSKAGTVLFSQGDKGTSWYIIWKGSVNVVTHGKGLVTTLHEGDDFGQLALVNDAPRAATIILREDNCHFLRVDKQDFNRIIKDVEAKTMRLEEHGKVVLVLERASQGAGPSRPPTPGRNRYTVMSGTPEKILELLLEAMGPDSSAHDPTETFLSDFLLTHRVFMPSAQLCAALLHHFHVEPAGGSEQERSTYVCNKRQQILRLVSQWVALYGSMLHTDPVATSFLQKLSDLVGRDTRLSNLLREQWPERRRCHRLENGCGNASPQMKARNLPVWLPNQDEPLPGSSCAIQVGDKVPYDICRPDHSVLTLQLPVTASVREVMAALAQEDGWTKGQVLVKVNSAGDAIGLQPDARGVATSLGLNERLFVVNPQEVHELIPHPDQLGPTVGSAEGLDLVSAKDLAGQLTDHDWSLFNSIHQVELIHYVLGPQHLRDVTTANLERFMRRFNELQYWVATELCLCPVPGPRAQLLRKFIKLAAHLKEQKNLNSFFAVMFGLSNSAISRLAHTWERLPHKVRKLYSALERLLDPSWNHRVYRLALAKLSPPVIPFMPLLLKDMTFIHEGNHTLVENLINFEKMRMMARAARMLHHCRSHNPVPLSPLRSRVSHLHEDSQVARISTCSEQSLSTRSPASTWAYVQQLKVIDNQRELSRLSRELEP
Sequence of Cytochrome P450 3A4 (Homo sapiens) (P08684 whole entry, looked up): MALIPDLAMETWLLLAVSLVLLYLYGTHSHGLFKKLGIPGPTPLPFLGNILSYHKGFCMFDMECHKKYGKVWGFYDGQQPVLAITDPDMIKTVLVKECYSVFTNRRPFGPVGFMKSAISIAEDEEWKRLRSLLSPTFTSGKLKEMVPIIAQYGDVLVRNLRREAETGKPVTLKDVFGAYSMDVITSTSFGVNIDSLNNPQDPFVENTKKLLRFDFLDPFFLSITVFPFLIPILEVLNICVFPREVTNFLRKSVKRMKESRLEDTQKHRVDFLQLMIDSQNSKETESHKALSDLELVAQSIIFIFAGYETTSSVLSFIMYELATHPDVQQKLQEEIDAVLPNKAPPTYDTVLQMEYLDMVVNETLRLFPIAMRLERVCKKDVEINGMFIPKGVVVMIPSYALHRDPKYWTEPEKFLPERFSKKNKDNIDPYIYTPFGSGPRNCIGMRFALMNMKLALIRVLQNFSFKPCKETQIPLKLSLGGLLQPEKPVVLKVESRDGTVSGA
Sequence of Rap guanine nucleotide exchange factor 4 (Homo sapiens) (Q8WZA2 whole entry, looked up): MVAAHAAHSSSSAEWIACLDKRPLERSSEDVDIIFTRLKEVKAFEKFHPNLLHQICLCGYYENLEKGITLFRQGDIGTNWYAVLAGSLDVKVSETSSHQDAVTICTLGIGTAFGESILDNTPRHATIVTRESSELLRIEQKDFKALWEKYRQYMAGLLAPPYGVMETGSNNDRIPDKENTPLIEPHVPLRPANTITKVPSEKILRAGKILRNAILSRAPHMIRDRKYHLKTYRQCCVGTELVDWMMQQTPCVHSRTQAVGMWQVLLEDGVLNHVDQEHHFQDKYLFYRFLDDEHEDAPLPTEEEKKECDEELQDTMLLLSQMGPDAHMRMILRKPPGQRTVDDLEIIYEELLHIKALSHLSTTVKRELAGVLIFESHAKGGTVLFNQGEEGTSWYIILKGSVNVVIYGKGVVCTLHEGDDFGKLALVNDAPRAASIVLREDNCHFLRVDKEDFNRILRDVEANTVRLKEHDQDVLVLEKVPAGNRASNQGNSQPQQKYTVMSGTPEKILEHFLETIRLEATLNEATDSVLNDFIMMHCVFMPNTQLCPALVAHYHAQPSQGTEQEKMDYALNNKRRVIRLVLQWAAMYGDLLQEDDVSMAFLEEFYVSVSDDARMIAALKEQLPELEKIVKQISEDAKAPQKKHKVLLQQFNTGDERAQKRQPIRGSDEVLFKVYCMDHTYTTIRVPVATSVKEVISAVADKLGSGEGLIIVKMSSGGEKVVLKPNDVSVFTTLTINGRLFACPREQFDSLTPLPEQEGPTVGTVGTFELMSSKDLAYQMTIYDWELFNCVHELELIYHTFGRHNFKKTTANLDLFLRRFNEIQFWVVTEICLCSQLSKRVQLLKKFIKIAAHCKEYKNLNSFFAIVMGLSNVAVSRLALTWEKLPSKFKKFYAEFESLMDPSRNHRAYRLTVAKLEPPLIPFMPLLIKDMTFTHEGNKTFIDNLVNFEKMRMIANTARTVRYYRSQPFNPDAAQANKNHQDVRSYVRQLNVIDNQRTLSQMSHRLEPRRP
Sequence of Glucocorticoid receptor (Homo sapiens) (P04150 whole entry, looked up): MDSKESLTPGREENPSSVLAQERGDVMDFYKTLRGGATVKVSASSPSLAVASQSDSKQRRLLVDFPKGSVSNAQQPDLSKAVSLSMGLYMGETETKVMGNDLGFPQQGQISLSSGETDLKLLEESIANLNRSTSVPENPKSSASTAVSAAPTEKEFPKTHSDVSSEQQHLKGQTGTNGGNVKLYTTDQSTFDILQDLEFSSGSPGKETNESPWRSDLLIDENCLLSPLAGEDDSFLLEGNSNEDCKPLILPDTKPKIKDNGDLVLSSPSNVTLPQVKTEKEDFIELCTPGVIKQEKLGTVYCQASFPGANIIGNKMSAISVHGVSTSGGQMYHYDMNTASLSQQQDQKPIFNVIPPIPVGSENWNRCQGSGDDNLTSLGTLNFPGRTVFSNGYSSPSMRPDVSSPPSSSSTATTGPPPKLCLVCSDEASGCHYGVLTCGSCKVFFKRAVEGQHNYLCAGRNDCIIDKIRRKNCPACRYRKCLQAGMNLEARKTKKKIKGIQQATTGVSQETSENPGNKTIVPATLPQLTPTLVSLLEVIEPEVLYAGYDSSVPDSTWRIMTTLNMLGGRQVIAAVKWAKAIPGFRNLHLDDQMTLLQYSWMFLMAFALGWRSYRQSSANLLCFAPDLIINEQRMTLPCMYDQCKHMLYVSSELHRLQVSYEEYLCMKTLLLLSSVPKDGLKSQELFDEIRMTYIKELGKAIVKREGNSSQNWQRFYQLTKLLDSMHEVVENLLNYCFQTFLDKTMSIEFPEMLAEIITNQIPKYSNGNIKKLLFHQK
Sequence of 3',5'-cyclic-AMP phosphodiesterase 4B (Homo sapiens) (Q07343 whole entry, looked up): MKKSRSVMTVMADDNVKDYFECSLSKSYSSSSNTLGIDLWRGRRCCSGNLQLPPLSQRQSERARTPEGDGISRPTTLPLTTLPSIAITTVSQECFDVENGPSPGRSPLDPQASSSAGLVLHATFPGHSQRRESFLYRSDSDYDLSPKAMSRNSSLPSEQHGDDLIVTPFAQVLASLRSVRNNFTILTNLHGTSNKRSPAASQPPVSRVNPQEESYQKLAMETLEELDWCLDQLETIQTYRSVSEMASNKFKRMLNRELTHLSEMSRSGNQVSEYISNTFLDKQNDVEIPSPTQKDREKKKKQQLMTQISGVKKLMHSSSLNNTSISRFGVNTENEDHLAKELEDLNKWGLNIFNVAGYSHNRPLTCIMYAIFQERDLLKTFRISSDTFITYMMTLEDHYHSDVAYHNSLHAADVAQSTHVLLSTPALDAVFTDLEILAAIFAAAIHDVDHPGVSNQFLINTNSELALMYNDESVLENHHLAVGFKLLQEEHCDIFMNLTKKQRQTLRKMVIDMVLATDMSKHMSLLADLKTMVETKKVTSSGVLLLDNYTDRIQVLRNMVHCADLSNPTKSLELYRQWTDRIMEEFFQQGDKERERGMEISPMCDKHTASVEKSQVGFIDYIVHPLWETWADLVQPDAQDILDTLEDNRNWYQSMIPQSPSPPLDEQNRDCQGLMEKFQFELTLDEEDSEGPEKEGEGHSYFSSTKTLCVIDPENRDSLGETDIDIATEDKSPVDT
Sequence of Cytochrome P450 1A2 (Homo sapiens) (P05177 whole entry, looked up): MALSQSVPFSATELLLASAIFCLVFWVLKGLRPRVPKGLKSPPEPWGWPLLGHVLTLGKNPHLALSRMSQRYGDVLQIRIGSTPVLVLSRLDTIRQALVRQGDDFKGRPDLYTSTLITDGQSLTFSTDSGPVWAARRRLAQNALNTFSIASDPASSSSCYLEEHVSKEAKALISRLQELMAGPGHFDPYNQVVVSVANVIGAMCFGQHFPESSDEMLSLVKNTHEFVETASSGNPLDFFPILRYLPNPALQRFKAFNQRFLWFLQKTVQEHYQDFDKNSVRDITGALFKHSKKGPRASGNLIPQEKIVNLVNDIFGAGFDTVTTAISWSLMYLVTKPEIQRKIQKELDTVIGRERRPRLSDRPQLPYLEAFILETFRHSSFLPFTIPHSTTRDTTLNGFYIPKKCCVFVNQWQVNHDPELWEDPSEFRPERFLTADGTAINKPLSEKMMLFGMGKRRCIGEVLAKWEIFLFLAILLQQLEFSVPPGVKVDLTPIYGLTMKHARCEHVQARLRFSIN
Sequence of Lysosomal acid glucosylceramidase (Homo sapiens) (P04062 whole entry, looked up): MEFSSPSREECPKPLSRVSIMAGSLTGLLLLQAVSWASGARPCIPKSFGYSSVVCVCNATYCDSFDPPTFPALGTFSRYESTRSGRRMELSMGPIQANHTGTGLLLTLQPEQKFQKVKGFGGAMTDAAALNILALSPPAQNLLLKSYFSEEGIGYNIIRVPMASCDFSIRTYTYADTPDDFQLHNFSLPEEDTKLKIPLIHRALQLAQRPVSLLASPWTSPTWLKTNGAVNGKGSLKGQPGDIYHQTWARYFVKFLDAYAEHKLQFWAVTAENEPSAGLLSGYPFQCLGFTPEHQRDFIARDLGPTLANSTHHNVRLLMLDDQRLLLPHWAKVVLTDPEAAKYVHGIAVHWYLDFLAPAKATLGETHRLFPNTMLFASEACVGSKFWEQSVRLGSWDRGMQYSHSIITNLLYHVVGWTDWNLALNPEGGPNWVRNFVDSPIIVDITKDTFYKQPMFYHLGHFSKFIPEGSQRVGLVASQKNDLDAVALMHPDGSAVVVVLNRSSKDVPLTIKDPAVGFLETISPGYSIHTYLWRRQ

For the molecule `Cc1cc(/C=C\c2ccc3cc(N(C)C)ccc3[n+]2C)c(C)n1-c1ccccc1`, the activity change, negative = inhibition was 12.4% [at 17.2 µM] (inactive) in [1] and -5.56% (inactive) in test [5] (at 25.7 µM (top of the series)). Further, the Potency in test [2] and in test [3] was > 20.6 µM (inactive) in each case. Further, the Potency entry in test [4] is “inactive”. Besides, the max response was -11.1% in [5] (setting [19]) and -18.2% in test [5] (setting [20]).
On to `COc1ccc(/C=C/C(=O)O)cc1OC`, for which the activity change, negative = inhibition in test [5] (at 57.5 µM (top of the series)) was 14.6% (inactive). Further, the max response came to 4.45% in test [5] (setting [19]) and 26.5% in test [5] (setting [20]).
As for `CN1CCN(c2ncncc2-c2ccc(N(C)C)cc2)CC1`, the Potency in test [6] is > 11.4 µM (inactive); in test [7] it was 12.6 µM (active); in test [2], > 46 µM (inactive); in test [3], > 46 µM (inactive). Also, the values for the activity change, negative = inhibition in test [1], in test [8] and in test [5] (at 57.5 µM (top of the series)) were -1.37% (inactive), 6.42% (inactive) and 2.46% (inactive), respectively. Also, the activity, negative = inhibition in test [9] was 3.73% (inactive). Also, the Potency result in [10], in test [4], in test [11] and in [12] was “inactive” each time. Besides, the max response came out at 19.8% in test [5] (setting [19]) and 21.2% in test [5] (setting [20]).
Turning to `CC#C[C@]1(O)CC[C@H]2C3CCC4=CC(=O)CCC4=C3[C@@H](c3ccc(N(C)C)cc3)C[C@@]21C` (stereo partly specified), the activity change, negative = inhibition in test [5] (at 57.5 µM (top of the series)) is 0.852% (inactive). Moreover, the max response in test [5] (setting [19]) was -13.1%; in [5] (setting [20]), -13.3%.
Take `CC(=O)OC1c2c(ccc3ccc(=O)oc23)OC(C)(C)C1OC(=O)CC(C)C` (stereo unspecified): the Potency is 20 µM (active) in [13], 25.1 µM (active) in test [5] and 44.1 µM (active) in [18]. Further, the Potency entry in [11], in test [14], in test [16] and in test [17] was “inactive” in each case. Moreover, the outcome in [15] was inactive. For the same molecule, the max response in test [5] (setting [19]) was -23.2%; in test [5] (setting [20]), -91.6%.
In the case of `COc1cc(O)c(C(=O)/C=C/c2ccc(OC)c(O)c2)c(OC)c1`, in test [13], the Potency is 6.31 µM (active). For the same molecule, the Potency result in test [11], in [14] and in [16] was “inactive” each time. The molecule was classed as inactive in [15]. For the same molecule, the activity change, negative = inhibition in [5] (at 57.5 µM (top of the series)) was -24.7% (inactive). In addition, the max response in test [5] (setting [19]) is -3.92%; in test [5] (setting [20]) it was -25.6%.
With `CCC(=O)OC1CCC2C3CCc4cc(O)ccc4C3CC[C@]12C` (stereo partly specified), the Potency entry in [14], in test [16] and in [17] was “inactive” throughout. The activity change, negative = inhibition in test [5] (at 57.5 µM (top of the series)) is 3.26% (inactive). Besides, the values for the max response in [5] (setting [19]) and in test [5] (setting [20]) were 9.46% and 15.5%, respectively. For the same molecule, in test [18], the Potency is 49.4 µM (active).
With `O=C1C=CC2=C3c4cc(O)c(O)cc4CC3(O)COC2=C1O` (stereo unspecified), the Potency in test [13] is 31.6 µM (active). For the same molecule, the Potency entry in [11], in test [14], in test [16] and in [17] was “inactive” in each case. Besides, the result in test [15] was inactive. Besides, the activity change, negative = inhibition in test [5] (at 57.5 µM (top of the series)) was 6.15% (inactive). Further, the max response in test [5] (setting [19]) is 11.8%; in test [5] (setting [20]), 21%.
